Here are results for 11 compounds from PubChem BioAssay.

Activity calls are given as the source filed them. The rule behind the calls is not given here.

This test can be described thus: inhibitors of hydroxyurea-induced Chk1 phosphorylation, primary screen, imaging, HeLa, phospho-Chk1 nuclear intensity (AID 1187). Note: test concentration not given here. The conditions noted are these: hydroxyurea-induced phospho-Chk1 immunofluorescence imaging, higher = more signal.
Consider `COc1cc2c(cc1O)C(C1CC1)N(Cc1cccc(OC(F)(F)F)c1)CC2` (stereo unspecified), for which the z-score was 0.678 (inactive).

Turning to `C=CC[C@]1(C(=O)N2CCOCC2)COC(c2ccc(OCCCO)cc2)=N1`, the z-score is -0.0405 (inactive). On to `C=CC[C@]1(C(=O)N2CCCCC2)N=C(c2ccc(OCCCO)cc2)O[C@H]1c1ccccc1CN=[N+]=[N-]`, for which the z-score was -1.06 (inactive).

For the compound `COc1ccc(CCNC(=O)[C@@]2(Sc3ccc(C)cc3)CC(=O)N(Cc3ccccc3C(F)(F)F)[C@@H]2c2ccc(CO)cc2I)cc1`, the z-score was 0.68 (inactive).

Take `O=C1N(CCS(=O)(=O)c2ccccc2)c2ccccc2[C@H]2OC(c3ccc(OCCCO)cc3)=N[C@@]12Cc1ccccc1`: the z-score is 0.158 (inactive). Turning to `CCCCC[C@H]1OC[C@@]23C=C(Br)[C@@H](CC12)[C@@]1(CO1)C3=O` (stereo partly specified), the z-score is -0.245 (inactive). For the compound `COC(=O)[C@@]1(Cc2ccc(OC)cc2)[C@H]2c3cc(C(=O)N(C)C)n(Cc4ccc(OC(F)(F)F)cc4)c3C[C@H]2CN1C(=O)c1ccccc1`, the z-score is -0.666 (inactive). Take `CCC#CCN(Cc1ccccc1Br)[C@H](/C=C/C1CC1)[C@@H](O)Cc1ccccc1`: the z-score is -0.875 (inactive).

For the compound `CC[C@@H]1O[Si](C(C)C)(C(C)C)c2c1cc(-c1cc(C)c(OC)c(C)c1)nc2-c1ccc(Oc2ccccc2)cc1`, the z-score is -0.461 (inactive). For `CCCNC(=O)[C@@]1(C)c2ccccc2C(=O)N(c2ccc(C)cn2)[C@H]1c1ccc(CO)cc1`, the z-score was -0.172 (inactive). In the case of `[N-]=[N+]=Nc1ccccc1[C@@H]1OC(c2ccc(OCCCO)cc2)=N[C@]1(Cc1ccccc1)C(=O)N1CCCCC1`, the z-score was -0.606 (inactive).
